Data taken from PubChem BioAssay (NCI).
Where “and” joins values, the source holds several entries; their conditions need not be identical. Equal entries are not always repeated. The panel holds about 83,000 compounds, 20% with a hit somewhere; the sample as a whole holds those more often.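 In brief: 96-well plates, 48 h treatment, single concentration, percent growth endpoint.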 Some structures have more than one record in an assay (separate samples or runs), and their calls can disagree. Calls of active or inactive are those of the source. How the source made its calls: active means growth percent below 10; inactive means the rest.

Legend:
Assay in all cases: NCI-60 one-dose screen, 48 h (100 = growth as untreated, 0 = no growth, -100 = all killed)
Conditions in all cases: 10 µM
NCI-H23 lung = tested on: NCI-H23 lung
NCI-H522 lung = tested on: NCI-H522 lung
MDA-MB-231 breast = tested on: MDA-MB-231 breast
M14 melanoma = tested on: M14 melanoma
SK-MEL-5 melanoma = tested on: SK-MEL-5 melanoma
UACC-62 melanoma = tested on: UACC-62 melanoma
LOX IMVI melanoma = tested on: LOX IMVI melanoma
CCRF-CEM leukemia = tested on: CCRF-CEM leukemia
SR leukemia = tested on: SR leukemia
OVCAR-8 ovarian = tested on: OVCAR-8 ovarian
OVCAR-5 ovarian = tested on: OVCAR-5 ovarian
SK-OV-3 ovarian = tested on: SK-OV-3 ovarian
IGROV1 ovarian = tested on: IGROV1 ovarian
HS 578T breast = tested on: HS 578T breast
NCI/ADR-RES ovarian = tested on: NCI/ADR-RES ovarian
T-47D breast = tested on: T-47D breast
SW-620 colon = tested on: SW-620 colon
MCF7 breast = tested on: MCF7 breast
HCT-116 colon = tested on: HCT-116 colon
KM12 colon = tested on: KM12 colon

Measured: growth

C=C1[C@@H](C)C2[C@H](Cc3ccccc3)NC(=O)[C@]23[C@H](OC(C)=O)/C=C/[C@@](C)(O)C(=O)[C@@H](C)C/C=C/[C@H]3[C@@H]1O (stereo not given in full)
active: LOX IMVI melanoma 1.65% | IGROV1 ovarian 8.46% | HS 578T breast 9.13%
inactive: NCI-H23 lung 69.8% | NCI-H522 lung 22.3% | MDA-MB-231 breast 33% | M14 melanoma 51.3% | SK-MEL-5 melanoma 33.5% | UACC-62 melanoma 84.5% | CCRF-CEM leukemia 48.7% | SR leukemia 43.2% | OVCAR-8 ovarian 74.6% | OVCAR-5 ovarian 96.1% | SK-OV-3 ovarian 15.1% | NCI/ADR-RES ovarian 98.5% | T-47D breast 81.6% | SW-620 colon 77.2% | MCF7 breast 23.3% | HCT-116 colon 44.4% | KM12 colon 62.7%

C[C@@H]1C[C@H]2C(=O)O[C@@H](C)C(NC(=O)[C@H](Cc3cc(F)cc(F)c3)NC(=O)Nc3ccc(OS(=O)(=O)F)cc3)C(=O)N3CCC[C@H]3C(=O)N3CCO[C@H](C)[C@H]3C(=O)N[C@@H](CO)C(=O)N2C1 (stereo not given in full)
active: SK-MEL-5 melanoma -6.32% | LOX IMVI melanoma 7.58% | HCT-116 colon 9.86%
inactive: NCI-H23 lung 36.1% | NCI-H522 lung 20.3% | MDA-MB-231 breast 32% | M14 melanoma 23.6% | UACC-62 melanoma 23.5% | CCRF-CEM leukemia 34.1% | SR leukemia 25.3% | OVCAR-8 ovarian 23.6% | OVCAR-5 ovarian 33.4% | SK-OV-3 ovarian 18.7% | IGROV1 ovarian 47.4% | HS 578T breast 40.2% | NCI/ADR-RES ovarian 99.2% | T-47D breast 33% | SW-620 colon 39% | MCF7 breast 16.8% | KM12 colon 37.8%

CC(C)=CCc1c2c(c(O)c3c1O[C@]14C(=C[C@@H]5C[C@H]1C(C)(C)O[C@@]4(C/C=C(/C)C(=O)O)C5=O)C3=O)C=CC(C)(C)O2
active: NCI-H23 lung -45.4% | NCI-H522 lung -70.9% | MDA-MB-231 breast -56.1% | M14 melanoma -50.1% | SK-MEL-5 melanoma -98.9% | UACC-62 melanoma -69.4% | LOX IMVI melanoma -95.6% | CCRF-CEM leukemia -1.96% | SR leukemia -3.62% | OVCAR-8 ovarian -59.4% | OVCAR-5 ovarian -80.5% | SK-OV-3 ovarian -38.9% | IGROV1 ovarian -55.2% | HS 578T breast -11.1% | NCI/ADR-RES ovarian 4.39% | T-47D breast -40.7% | SW-620 colon -75.1% | MCF7 breast -61% | HCT-116 colon -71.5% | KM12 colon -73.4%

COc1cc(C)c(-c2ccc(OC)c(=O)cc2C)c(OC)c1OC
inactive: NCI-H23 lung 22.3% and 106% | MDA-MB-231 breast 18.3% and 99.8% | SK-MEL-5 melanoma 21.7% and 99.7% | UACC-62 melanoma 30.8% and 86.1% | LOX IMVI melanoma 18% and 106% | CCRF-CEM leukemia 10.1% and 96.8% | OVCAR-5 ovarian 24.6% and 98.9% | SK-OV-3 ovarian 32.4% and 102% | IGROV1 ovarian 27.2% and 103% | T-47D breast 61% and 137% | SW-620 colon 19.6% and 104% | MCF7 breast 14.8% and 91.5% | HCT-116 colon 11.9% and 102%
4.63% (active) and 101% (inactive): M14 melanoma
-11.4% (active) and 98.2% (inactive): NCI-H522 lung
1.63% (active) and 109% (inactive): HS 578T breast
-11.5% (active) and 107% (inactive): NCI/ADR-RES ovarian
5.3% (active) and 100% (inactive): OVCAR-8 ovarian
9.85% (active) and 89.4% (inactive): SR leukemia
6.94% (active) and 109% (inactive): KM12 colon

C/C=C/CC(C)C(O)[C@H](NC(=O)[C@@H]1CCCN1C(=O)C(C)(C)NC(=O)CCCCCCCCC)C(=O)N[C@@](C)(CC)C(=O)N[C@@H](CCC(N)=O)C(=O)N[C@H](CCC(N)=O)C(=O)NC(C)(C)C(=O)NC(C)(C)C(=O)N[C@@H](CCC(N)=O)C(=O)N[C@H](CC(C)C)C(=O)N[C@H](CO)CC(C)C (stereo not given in full)
-54.6% (active) and 12.6% (inactive): SK-MEL-5 melanoma
2.04% (active) and 49.9% (inactive): OVCAR-5 ovarian
-19.1% (active) and 54.4% (inactive): UACC-62 melanoma
5.65% (active) and 38.4% (inactive): OVCAR-8 ovarian
inactive: NCI-H23 lung 15.6% and 49.3% | CCRF-CEM leukemia 14.7% and 49.4% | SK-OV-3 ovarian 37.6% and 80.8% | IGROV1 ovarian 34% and 72.2% | NCI/ADR-RES ovarian 19.7% and 35.4% | T-47D breast 28.6% and 52% | SW-620 colon 38.1% and 93% | HCT-116 colon 33.5% and 78.4%
-32.5% (active) and 10.3% (inactive): KM12 colon
active: NCI-H522 lung -32.9% and -26.1% | LOX IMVI melanoma -57.3% and 1.46% | SR leukemia -32.1% and 8.34% | HS 578T breast -51.7% and -15.4%
-43.6% (active) and 20.4% (inactive): M14 melanoma
-32.1% (active) and 53.6% (inactive): MDA-MB-231 breast
-2.63% (active) and 45.8% (inactive): MCF7 breast
